# Results reported in PubChem BioAssay (NCI).
# The panel holds about 79,000 compounds, 15% with a hit somewhere; the sample as a whole holds those more often. Values without a mark were called inactive. Calls of active or inactive are those of the source. No stated cut-off is given here; in the data, active means growth inhibition above about 70%; inactive means the rest.
# Columns and labels:
# [1] = NCI Yeast Anticancer Drug Screen. Data for the wt2 strain (AID 169);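 further: 0% = growth of vehicle-treated yeast cultures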; conditions: S. cerevisiae wt2 strain growth inhibition, active compounds read high
# In short: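 This strain belongs to a panel of yeast strains with defined genetic alterations in DNA damage repair or cell cycle control. Compounds are applied, and growth inhibition is measured against vehicle-treated cultures.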
# [2] = NCI Yeast Anticancer Drug Screen. Data for the mlh1 strain (AID 171);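 further: 0% = growth of vehicle-treated control cultures of the same strain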; conditions: S. cerevisiae mlh1 strain growth inhibition, active compounds read high
# In short: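 Growth of the mutant yeast strain after compound exposure, expressed as inhibition relative to vehicle-only controls.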
# [3] = NCI Yeast Anticancer Drug Screen. Data for the sgs1 strain (AID 173);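 further: 0% = growth of vehicle-only control cultures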; conditions: S. cerevisiae sgs1 mutant, active compounds read high
# In short: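 Growth of a yeast strain bearing a defined genetic alteration is measured after compound treatment. Inhibition is expressed relative to vehicle-only controls.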
# [4] = NCI Yeast Anticancer Drug Screen. Data for the mlh1 rad18 strain (AID 175); conditions: S. cerevisiae mlh1 rad18 strain growth inhibition, active compounds read high
# In short: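 Read-out is yeast growth inhibition, calculated against vehicle-only controls. The compound was applied to a strain engineered with DNA damage repair alterations.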
# [5] = NCI Yeast Anticancer Drug Screen. Data for the rad18 strain (AID 177); conditions: S. cerevisiae rad18 mutant growth inhibition, active compounds read high
# In short: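 Growth of the mutant yeast strain after compound exposure, normalised to vehicle-only cultures.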
# [6] = NCI Yeast Anticancer Drug Screen. Data for the rad52 strain (AID 147);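 further: 0% = growth of vehicle-treated control cultures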; conditions: S. cerevisiae rad52 mutant growth inhibition, active compounds read high
# In short: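 Compounds are applied to a genetically defined yeast strain lacking normal DNA damage repair, and inhibition of growth is expressed relative to cultures given vehicle only.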
# [7] = NCI Yeast Anticancer Drug Screen. Data for the wt1 strain (AID 149);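 further: 0% = growth of vehicle-treated wt1 cultures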; conditions: S. cerevisiae wt1 strain (SPY 50644) growth inhibition, active compounds read high
# In short: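 Vehicle-normalised growth inhibition; strain wt1; compound exposure.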
# [8] = NCI Yeast Anticancer Drug Screen. Data for the rad50EPP+ strain (AID 151);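 further: 0% = growth of vehicle-treated control cultures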; conditions: S. cerevisiae rad50 mutant strain, active compounds read high
# In short: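 Compounds were applied to the rad50EPP+ yeast strain, which bears a defined DNA repair alteration, and growth inhibition was determined relative to vehicle-treated cultures.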
# [9] = NCI Yeast Anticancer Drug Screen. Data for the mgt1 strain (AID 153); conditions: S. cerevisiae mgt1 mutant growth inhibition, active compounds read high
# In short: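 Strain: mgt1 yeast, one of a set carrying defined DNA damage repair or cell cycle control alterations. Compound-treated growth compared with vehicle.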
# [10] = NCI Yeast Anticancer Drug Screen. Data for the rad50 strain (AID 155);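 further: 0% = growth of vehicle-only cultures of the same strain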; conditions: S. cerevisiae rad50 strain growth inhibition, active compounds read high
# In short: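 A DNA repair-deficient yeast mutant serves as the test organism; compound-induced growth inhibition is calculated against vehicle-treated cells.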
# [11] = NCI Yeast Anticancer Drug Screen. Data for the mec2-1 strain (AID 157); conditions: S. cerevisiae mec2-1 strain, active compounds read high
# In short: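 Strain: mec2-1 (DNA repair/cell cycle alteration). Compound exposure, then growth measured; inhibition expressed relative to vehicle.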
# [12] = NCI Yeast Anticancer Drug Screen. Data for the rad14 strain (AID 159);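 further: 0% = growth of vehicle-treated control cultures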; conditions: S. cerevisiae rad14 strain growth inhibition, active compounds read high
# In short: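 Vehicle-treated cultures served as the baseline for growth inhibition of a DNA repair-mutant yeast strain exposed to each compound.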
# [13] = NCI Yeast Anticancer Drug Screen. Data for the sgs1 mgt1 strain (AID 161);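 further: 0% = growth of cultures given vehicle only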; conditions: S. cerevisiae sgs1 mgt1 strain, active compounds read high
# In short: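 Test agents were incubated with a DNA-repair-mutant yeast strain. Growth was then read and compared against vehicle-treated controls.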
# [14] = NCI Yeast Anticancer Drug Screen. Data for the CLN2oe strain (AID 163);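 further: 0% = growth of vehicle-only control cultures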; conditions: S. cerevisiae CLN2oe strain, active compounds read high
# In short: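 Growth of a genetically modified yeast strain is measured after compound exposure and compared with cultures given vehicle alone.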
# [15] = NCI Yeast Anticancer Drug Screen. Data for the cln2 rad14 strain (AID 165);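 further: 0% = growth equal to vehicle treated cultures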; conditions: S. cerevisiae cln2 rad14 strain, active compounds read high
# In short: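 Compounds are applied to the cln2 rad14 yeast strain, and growth is then compared with that of vehicle-treated cultures to give inhibition.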
# [16] = NCI Yeast Anticancer Drug Screen. Data for the bub3 strain (AID 167); conditions: S. cerevisiae bub3 mutant strain, active compounds read high
# In short: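 Inhibition values come from growth of compound-treated mutant yeast normalised to vehicle-treated controls.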
# [17] = at 5.0 µM (retest, dose inferred, filed as 0.5)
# [18] = at 50.0 µM (retest, dose inferred, filed as 5.0)
smiles,measurement,setting,value
CCOC(=O)c1cc([N+](=O)[O-])cc([N+](=O)[O-])c1Sc1ncnc2nc[nH]c12,growth inhibition,[1]; at 1.2 µM,-29%
same,growth inhibition,[1]; at 3.7 µM,-22%
same,growth inhibition,[1]; at 11.0 µM,-24%
same,growth inhibition,[1]; at 33.0 µM,18%
same,growth inhibition,[1]; at 100.0 µM,96% (active)
same,growth inhibition,[2]; at 1.2 µM,-31%
same,growth inhibition,[2]; at 3.7 µM,2%
same,growth inhibition,[2]; at 11.0 µM,2%
same,growth inhibition,[2]; at 33.0 µM,85% (active)
same,growth inhibition,[2]; at 100.0 µM,97% (active)
same,growth inhibition,[3]; at 1.2 µM,-11%
same,growth inhibition,[3]; at 3.7 µM,-5%
same,growth inhibition,[3]; at 11.0 µM,2%
same,growth inhibition,[3]; at 33.0 µM,74% (active)
same,growth inhibition,[3]; at 100.0 µM,96% (active)
same,growth inhibition,[4]; [17],42%
same,growth inhibition,[4]; [18],89% (active)
same,growth inhibition,[4]; at 50.0 µM,78.5% (active)
same,growth inhibition,[5]; at 1.2 µM,-18%
same,growth inhibition,[5]; at 3.7 µM,-7%
same,growth inhibition,[5]; at 11.0 µM,28%
same,growth inhibition,[5]; at 33.0 µM,81% (active)
same,growth inhibition,[5]; at 100.0 µM,97% (active)
O=C1Nc2ccc(Cl)c(I)c2C1=O,growth inhibition,[6]; at 1.2 µM,3%
same,growth inhibition,[6]; at 3.7 µM,10%
same,growth inhibition,[6]; at 11.0 µM,7%
same,growth inhibition,[6]; at 33.0 µM,32%
same,growth inhibition,[6]; at 100.0 µM,84% (active)
same,growth inhibition,[7]; at 1.2 µM,-11%
same,growth inhibition,[7]; at 3.7 µM,-13%
same,growth inhibition,[7]; at 11.0 µM,-11%
same,growth inhibition,[7]; at 33.0 µM,-14%
same,growth inhibition,[7]; at 100.0 µM,45%
same,growth inhibition,[8]; at 1.2 µM,28%
same,growth inhibition,[8]; at 3.7 µM,35%
same,growth inhibition,[8]; at 11.0 µM,44%
same,growth inhibition,[8]; at 33.0 µM,65%
same,growth inhibition,[8]; at 100.0 µM,79% (active)
same,growth inhibition,[9]; at 1.2 µM,-11%
same,growth inhibition,[9]; at 3.7 µM,-13%
same,growth inhibition,[9]; at 11.0 µM,-5%
same,growth inhibition,[9]; at 33.0 µM,-3%
same,growth inhibition,[9]; at 100.0 µM,59%
same,growth inhibition,[10]; at 1.2 µM,-6%
same,growth inhibition,[10]; at 3.7 µM,-11%
same,growth inhibition,[10]; [17],-13%
same,growth inhibition,[10]; at 11.0 µM,-23%
same,growth inhibition,[10]; at 33.0 µM,26%
same,growth inhibition,[10]; [18],60%
same,growth inhibition,[10]; at 50.0 µM,35.5%
same,growth inhibition,[10]; at 100.0 µM,88% (active)
same,growth inhibition,[11]; at 1.2 µM,2%
same,growth inhibition,[11]; at 3.7 µM,16%
same,growth inhibition,[11]; [17],3%
same,growth inhibition,[11]; at 11.0 µM,16%
same,growth inhibition,[11]; at 33.0 µM,10%
same,growth inhibition,[11]; [18],6%
same,growth inhibition,[11]; at 50.0 µM,62.4%
same,growth inhibition,[11]; at 100.0 µM,58%
same,growth inhibition,[12]; at 1.2 µM,8%
same,growth inhibition,[12]; at 3.7 µM,-1%
same,growth inhibition,[12]; at 11.0 µM,1%
same,growth inhibition,[12]; at 33.0 µM,11%
same,growth inhibition,[12]; at 100.0 µM,84% (active)
same,growth inhibition,[13]; [17],-1%
same,growth inhibition,[13]; [18],17%
same,growth inhibition,[13]; at 50.0 µM,41.9%
same,growth inhibition,[14]; at 1.2 µM,5%
same,growth inhibition,[14]; at 3.7 µM,21%
same,growth inhibition,[14]; at 11.0 µM,-1%
same,growth inhibition,[14]; at 33.0 µM,5%
same,growth inhibition,[14]; at 100.0 µM,47%
same,growth inhibition,[15]; [17],1%
same,growth inhibition,[15]; [18],32%
same,growth inhibition,[15]; at 50.0 µM,37.1%
same,growth inhibition,[16]; at 1.2 µM,-14%
same,growth inhibition,[16]; at 3.7 µM,-5%
same,growth inhibition,[16]; [17],-23%
same,growth inhibition,[16]; at 11.0 µM,-4%
same,growth inhibition,[16]; at 33.0 µM,5%
same,growth inhibition,[16]; [18],70% (active)
same,growth inhibition,[16]; at 50.0 µM,79% (active)
same,growth inhibition,[16]; at 100.0 µM,90% (active)
same,growth inhibition,[1]; at 1.2 µM,-1%
same,growth inhibition,[1]; at 3.7 µM,0%
same,growth inhibition,[1]; at 11.0 µM,3%
same,growth inhibition,[1]; at 33.0 µM,2%
same,growth inhibition,[1]; at 100.0 µM,52%
same,growth inhibition,[2]; at 1.2 µM,31%
same,growth inhibition,[2]; at 3.7 µM,29%
same,growth inhibition,[2]; at 11.0 µM,27%
same,growth inhibition,[2]; at 33.0 µM,36%
same,growth inhibition,[2]; at 100.0 µM,83% (active)
same,growth inhibition,[3]; at 1.2 µM,21%
same,growth inhibition,[3]; at 3.7 µM,23%
same,growth inhibition,[3]; at 11.0 µM,26%
same,growth inhibition,[3]; at 33.0 µM,36%
same,growth inhibition,[3]; at 100.0 µM,92% (active)
same,growth inhibition,[4]; [17],0%
same,growth inhibition,[4]; [18],68%
same,growth inhibition,[4]; at 50.0 µM,67.2%
same,growth inhibition,[5]; at 1.2 µM,28%
same,growth inhibition,[5]; at 3.7 µM,30%
same,growth inhibition,[5]; at 11.0 µM,29%
same,growth inhibition,[5]; at 33.0 µM,41%
same,growth inhibition,[5]; at 100.0 µM,91% (active)
